# According to the supplement of paper PMC10105736:
# B1: mael (protein)
# chain: MAPKKHSGFMMFVNEWRNRNAEGRRMTLAQAVSHCGTIWEKMNTQQRGPYNSGGKDANVAQRAKRESSNGHGQVDKAQREATESLMDMKRTIERLVLNAKMSHDLENAKFVFVAFNYFTKALTTDVYVPAEFAACEYSLKEGIRSIYSTMIDPGQIIFGQGSDALLHSSTTHDLPLPPNALGEKNMTKLYRNIVDYLSKCQGKGKTLVVFTPAENITMVKSCFRYLECDDDFRDGGEKIQVFDIQYLLFILKKEVMNVADLNDEKINKFATDAFFKKDFFEFTAGIACQYHEDNDRTKYCTQSMVTRWAYTFTDFMCGDLAITVQPGKHIPAQTKPNYLIISSYASSLDHESSFDSFYSLPGSGVKKESQPEACSLSSSRLSVASSSYKPIDHTSFAANLNEVSEFPSLGMRNSSKHHGIAASAQREWNARNLPTHSRLIRKVSDNDFSVNGADGKLKK
# B2: Lis-1 (protein)
# chain: MKMVLSQRQREELNQAIADYLGSNGYADSLETFRKEADLSTEVEKKFGGLLEKKWTSVIRLQKKVMELEAKLTEAEKEVIEGAPTKNKRTPGEWIPRPPEKFSLTGHRASITRVIFHPIFALMVSASEDATIRIWDFETGEYERSLKGHTDSVQDVAFDAQGKLLASCSADLSIKLWDFQQSYECIKTMHGHDHNVSSVAFVPAGDYVLSASRDRTIKMWEVATGYCVKTYTGHREWVRMVRVHIEGSIFATCSNDQTIRVWLTNSKDCKVELRDHEHTVECIAWAPEAAASAINEAAGADNKKGHHQGPFLASGSRDKTIRIWDVSVGLCLLTLSGHDNWVRGLAFHPGGKYLVSASDDKTIRVWDLRNKRCMKTLYAHQHFCTSIDFHKAHPYVISGSVDQTVKVWECR
# B3: Sf3b3 (protein)
# chain: MYLYNLTLQKATGVTHAVHGNFSGGKQQEVLLSRGKSLELLRPDSNTGKVHTLLSTEIFGCVRALMAFRLTGGTKDYIVVGSDSGRIVILEYNPSKNALEKVHQETFGKSGCRRIVPGQYFAIDPKGRAVMIGAVEKQKLAYIMNRDTQARLTISSPLEAHKSNTLTYHMVGVDVGFDNPMFACLEIDYEEADMDPSGDAAQRTQQTLTFYELDLGLNHVVRKYSEPLEEHANFLVSVPGGNDGPSGVLICSENYLTYKNLGDQHDIRCPIPRRRNDLDDPERGMIFICSATHRTKSMYFFLLQTEQGDIFKITLETDDDVVSEIKLKYFDTVPPATAMCVLKTGFLFVASEFGNHYLYQIAHLGDDDDEPEFSSAMPLEEGETFFFAPRALKNLVLVDELPSFAPIITSQVADLANEDTPQLYVLCGRGPRSTLRVLRHGLEVSEMAVSELPGNPNAVWTVKKRADDEFDAYIIVSFVNATLVLSIGETVEEVTDSGFLGTTPTLCCAALGDDALVQVYPDGIRHIRSDKRVNEWKAPGKKSITKCAVNQRQVVITLSGRELVYFEMDPTGELNEYTERSEMPAEIMCMALGTVPEGEQRSWFLAVGLADNTVRILSLDPNNCLTPCSMQALPSPAESLCLVEMGHTESTTQGGLDDDAPAQRSGNNKGTIYLNIGLSNGVLLRTVLDPVSGDLADTRTRYLGSRPVKLFRIKMQGSEAVLAMSSRTWLSYYHQNRFHLTPLSYETLEYASGFSSEQCSEGIVAISTNTLRILALEKLGAVFNQVAFPLQYTPRTFVIHPDTGRMLIAETDHNAYTEDTKSARKEQMAEEMRSAAGDEERELAREMANAFINEVLPEDVFSSPKAGLGLWASQIRCLDAMHGQTMFSVPLTQNEAIMSMAMLKFSIAADGRYYLAVGIAKDLQLNPRISQGGCIDIYKIDPTCSSLEFMHRTDIDEIPGALCGFQGRLLAGCGRMLRIYDFGKKKMLRKCENKHIPYQIVNIQAMGHRVYVSDVQESVFFIRYRRAENQLIIFADDTHPRWVTATTLLDYDTIAIADKFGNLSIQRLPHSVTDDVDEDPTGTKSLWDRGLLSGASQKSENICSFHVGEIIMSLQKATLIPGGSEALIYATLSGTVGAFVPFTSREDYDFFQHLEMHMRNENPPLCGRDHLSYRSSYYPVKNVLDGDLCEQYLSIEAAKQKSIAGDMFRTPNQICKKLEDIRTRYAF
# B4: Coprox (protein)
# chain: MNALRHTISLVSLGTFQLVRRTRGPHARGFLLGTGLGLASFSAVTYAHSAEAVDPKVNGVQMNTSRFMAEPITDSKALLGDKENMRHRMEILIMEIQAEFCRALEAEENCGQKFKVDRWERPEGGGGITCVLQDGDVFEKAGVNISVVTGSLPPAAVQQMRARGKNLKEGASLPFFASGVSAVIHPRNPHVPTIHFNYRYFEVETAKGEKQWWFGGGTDLTPYYLCEKDASHFHQTLKSACDEHDPTYYPRFKKWCDDYFRIKHRNESRGIGGIFFDDIDSPNQEAAFNFVSSCARAVIPSYVPLVRKHKNREYGNNERQWQLLRRGRYVEFNLIYDRGTKFGLYTPGARYESILMSLPLHARWEYMHEPKSQSEEGKLMKVLKNPKDWV
# B5: HBS1 (protein)
# chain: MSRHRIVRTMDYNDEYDGYDDIYGHSVEDEHCISPTDAQQWLYDRARGQQSISAFISKNKDIQEEEADEDEDEDAAFAKARRDSESFQMPQLDEIEQAKLSSCVDEVRSVVGDAVSERRIVETSMKFDYDMQKILDEILNEETNKSAKPAVNKMKAPAAPVLPKTVSKTVPTPPPKISLKEPRRGFEIPSPKVPSSPVVSGRNTPVDISAGDDISRSSATVFKVSKEQAVRNARQLYEKERADQKSHIHMIVIGHVDAGKSTLMGHLLYDTGNVSQRVMHKHEQESKKLGKQSFMYAWVLDETGEERARGITMDVGQSRIETKTKIVTLLDAPGHKDFIPNMISGATQADVALLVVDATRGEFESGFELGGQTREHAILVRSLGVNQLGVVINKLDTVGWSQDRFTEIVTKLKSFLKLAGFKDSDVSFTPCSGLTGENLTKKAQEPALTNWYSGRHLLDVIENFKIPERAIDRPLRMSVSDIYKGTGSGFCISGRVETGVLCLNDKVLVGASREQAQVKSLTMNEFPQTCVFAGDQVSVTLPALDINNVTVGCIISDPQTPIPVTTRFQARIIVFNVKVPITMGFPVLLHHQSLIEPAVVCKLTASIHKSTGEVVKKKPRCLGNNSCALVELETSRPICIERYADFKELGRVMLRVAGVTIAAGMVTKIR
# B6: msl-2 (protein)
# chain: MAQTAYLKVTRIAMRSASNLSKRRVEELNSGLGELRQLLSCVVCCQLLVDPYSPKGKRCQHNVCRLCLRGKKHLFPSCTQCEGCSDFKTYEENRMMAAQLLCYKTLCVHLLHSALFGELAGMRPQVARELVPRIKLPPKTTQEFIREGSNISDTFDIFLPQPDLPFLKDMPTSLPAETPPTSAVTTPELPYDHHLNISDIEAEAAATAEQGHFSPLPLLPTGSRMGMLSHAGQIVIATESSESGFMDQAWTDQVDLSGTVSVSKYTNSGNNFAVSYVMPTSATTKFDPQELQIGQVVQMADSTQLAVLAAVEETVETSTQLTVLSTTVEETVETSTQLEVLTSAEEPNEISDQLANLQVEESDEALVEETVEEAEGTSIPSEVVAEHMEEDQHLDVHTSQSPTQTEMEEAVEEHVATKTQLGHVQTELQDAESLQKDFEDAKAAAEEAKEKEKDLHAISAELQKEDSDEPTLKRKRTRTLKASQAAKIEPVPSEVKTKVQSGKGALRRIRGKDKEEKVKPPKPKCRCGISGSSNTLTTCRNSRCPCYKSYNSCAGCHCVCCKNPHKEDYVESDEDDDLEDFEMPKDVPEPMTQSEEPVVAEPRQEENSMAPPDSSAPISLVPLNNLQQSQHPLVLVQNEKGEYQGFNIFQGSKPLDPVTVGFTIRVQLQHTDGFGSLPQYAYIMPTIDPPNPPAPSLSPPPPPAPDREVIEPPAKKFRTSRTRRGRANFSALDTVDELVSGGSRSNSAAGDRSSATDNAHSLFEEIMSGSDDL
# B7: Hsp60B (protein)
# chain: MFRSCVPKAITSSRCFARMYSKDVRFGSGVRAMMIRGVDILADAVAVTMGPKGRSVIVERPWTSPKITKDGFTVARSIALKDQHMNLGAKLVQDVADNTNESAGDGTTTATVLARAIAKEGFNQITMGANPVEIRRGVMLAVDVVKDKLKEMSKAVETREEIQQVATLSANGDTEIGRLIGEATDKVGPRGTITVKDGKRLKDELNIIQGLRFDNGYVSPFFVNSSKGSKVEFANALVMISLKKITGLSQIVKGLEQSLRQRRPLIIIAEDISGEALNALVLNKLRLGLQVCAVKSPSYGHHRKELIGDISAATGATIFGDDINYSKMEEAKLEDLGQVGEAVISKDSTMLLQGKPKTGLLEMRIQQIQDELAEKQIKPEQRDRLRQRLSALTKGVAVLHIGGGSEVEVNEKKDRVVDALNATRAAIEEGIVPGGGTAFLRCIPYLQELKTESADLQKGVDIVCNALRMPCQTIAQNAGVDGPMVVAKVLNGSEDYGYDAMGDEYCRLVEKGIIDPTKVLRTAITDAAGVASLLSTTEVVITDSRNDDLLSKLSGAGGGMDDGLDMNMGGLEELAALSGLGGMGGMGGMGGMGGMGGMGGGFGGMGAGGGMSASASNDGPTAEEMNEMVKAIPGMEQVEVRDIDSGMM
# B8: Srp68 (protein)
# chain: MVVQEDNPNTGDVQEKTETAPVAEPSKIFTVEILHMIKDAQQQHGLRHGDFQRYRGYCSRRIRRLRKALKYPQGDKRHFKRRDVTIGQLTGKKADERFIHIPLICAERAWAYAMQLKQESNTEPRKRFHLVNKLRRACFYALQLQELCNTEAFDARTKLECEAYVAWMHGTLHFELQLWKTAGEHLKRAQVVYENLGKALPEDEQELYRAKVNEFTPNLRYCAYNISGGASGGKIDEILELRAQGVLENLDVLVSQTKTESSEGLQTIDWRGRKVTVRPEKVRLFLLSAQELDKSLAKTTKQDAKIELIERILMDCKDAIQAVRDEIKQDPKLRSLTTGQTVSGVQYLLAYLSYIRHSRTLQRNLCLVEQAKLNFYDPNLQSQQNVGDGKRVRPQDLARLYEIILQNVTEMQQINGLEDDATYQSEVENLAITFKAFRCYYIALTLIDIKKWKEAVALYERASNYATEALKGKSSPEFQLQEELKKVVSAIDGCKFSAHAYSVLEDDNSEESGTTTKSQKTTKPLYERLSLYKEDQSLHTKAPNVFKLTPDMEPIPCKPIFFDLAMTYVELPSLEGKLESPGKKGASITGFVKGFLGWGGGGNK
# B9: rswl (protein)
# chain: MLKHFARWRLGSQLLKGCAAPVRQASKTSSAENLIAGTEEPQKKFVNPFSQPAPALSNDTISENKEERDKRLKVLQLEADIAHQEGRRVPSLEFFKDHHWEHVLTLPTKSARIKYFGYLWQIEMKKEADQRKKAERAKEAERRVAEMRKEREENTHIIYGLGHTSLFLRIYDTTINHWQNNRLTRAMQFAPKMVLDCSYDEHMNNREATYAAKQLMMCFAENRMNDEPFDLHYCNTQMDSRCMQSLQRYIPTMHNPEFPINLHSKCFTELFPKQNLVYLTPHCREDLVTYNPDDIYIVGAMVDTMNNEPLSLAKAKRLGLRMARLPLDRYLQWGSGSGKSLTLNQMINIMLDLKKTGDWDTALKHVPRRKVVQNEFQPRREKDHWSTGTRARKLNMRIDHLFDFDENRRQATSYATPQNVRQRREGLEFQLDTWATGKQKKKQRQN
# Key:
# Assay in all cases: MAPPIT interaction score (arbitrary units); higher = stronger binary interaction signal, active = hit call of the paper;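 active = MAPPIT score above the 99th percentile of random reference set scores in the same batch; inactive = at or below it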
# [1] = molecular target: Hsc70-1; details: MAPPIT configuration: N-N; pair source set: DPIM
# [2] = molecular target: Hsp27; details: MAPPIT configuration: N-N; pair source set: Curagen_low_conf
# [3] = molecular target: Hsp60B; details: MAPPIT configuration: N-N; pair source set: Lit-BS-16
# [4] = molecular target: Ilp6; details: pair source set: RRS
# [5] = molecular target: Ing3; details: MAPPIT configuration: N-N; pair source set: Curagen_low_conf
# [6] = molecular target: JIL-1; details: MAPPIT configuration: N-N; pair source set: Lit-BM-16
# [7] = molecular target: TrxT; details: MAPPIT configuration: N-N; pair source set: screen_2
# [8] = molecular target: JMJD4; details: MAPPIT configuration: N-N; pair source set: Curagen_low_conf
# [9] = molecular target: Pdha; details: MAPPIT configuration: N-N; pair source set: Lit-BS-16
# [10] = molecular target: Pih1D1; details: MAPPIT configuration: N-N; pair source set: Finley_Y2H
# [11] = molecular target: Sms; details: MAPPIT configuration: N-N
# [12] = molecular target: Jheh2; details: MAPPIT configuration: N-N; pair source set: Lit-BS-16
# [13] = molecular target: Jupiter; details: MAPPIT configuration: N-N; pair source set: DPIM
# 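Further: HEK293T cells with Epo stimulation, STAT-responsive firefly luciferase reporter, fold induction versus unstimulated cells divided by the larger fold induction of two negative controls lacking either bait or prey.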
binder,measurement,setting,value
B1,MAPPIT interaction score,[1],2.36 (inactive)
B2,MAPPIT interaction score,[2],-0.515 (inactive)
B3,MAPPIT interaction score,[3],1.36 (inactive)
B4,MAPPIT interaction score,[4]; MAPPIT configuration: N-C,0.0185 (inactive)
same,MAPPIT interaction score,[4]; MAPPIT configuration: N-N,-0.101 (inactive)
B5,MAPPIT interaction score,[5],0.0794 (inactive)
B6,MAPPIT interaction score,[6],0.418 (inactive)
same,MAPPIT interaction score,[7],0.135 (inactive)
B7,MAPPIT interaction score,[8],0.939 (inactive)
same,MAPPIT interaction score,[9],1.16 (inactive)
same,MAPPIT interaction score,[10],0.845 (inactive)
same,MAPPIT interaction score,[11]; pair source set: Finley_Y2H,1.94 (inactive)
same,MAPPIT interaction score,[11]; pair source set: Lit-BM-16,1.8 (inactive)
B8,MAPPIT interaction score,[12],-0.0601 (inactive)
B9,MAPPIT interaction score,[13],0.211 (inactive)
